FLuc modulator – counter-screen for miR-21 project: firefly luciferase inhibitors or activators; purified FLuc, Km substrates, luminescence inhibition; Potency, µM (series often up to 57.5 µM), for inactives: at the highest dose activity change, negative = inhibition, usual class: inhibitors; 360,000 tested, 6.9% active;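 further: plate controls were vehicle for no effect and reference inhibitor for full effect; nearly all actives have a fitted effect of over 55% in size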
Target sequence (P08659 whole entry, looked up): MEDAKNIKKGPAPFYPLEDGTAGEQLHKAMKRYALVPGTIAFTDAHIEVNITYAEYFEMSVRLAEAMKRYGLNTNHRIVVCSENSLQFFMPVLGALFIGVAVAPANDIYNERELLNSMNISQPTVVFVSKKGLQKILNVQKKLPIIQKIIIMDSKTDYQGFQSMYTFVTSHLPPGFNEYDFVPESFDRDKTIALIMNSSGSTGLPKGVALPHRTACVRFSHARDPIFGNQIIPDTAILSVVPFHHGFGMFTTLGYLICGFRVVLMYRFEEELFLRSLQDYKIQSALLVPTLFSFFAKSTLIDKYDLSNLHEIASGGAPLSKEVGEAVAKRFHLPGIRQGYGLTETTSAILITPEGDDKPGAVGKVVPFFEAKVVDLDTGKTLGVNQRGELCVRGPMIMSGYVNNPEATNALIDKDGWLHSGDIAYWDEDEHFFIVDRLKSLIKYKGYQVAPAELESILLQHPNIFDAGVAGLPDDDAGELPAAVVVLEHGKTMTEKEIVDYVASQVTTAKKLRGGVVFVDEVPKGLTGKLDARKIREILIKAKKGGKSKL
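Biochemical qHTS of compounds, final roughly 60 µM downward over six points, against 10 nM purified firefly luciferase using Km concentrations of substrates (10 uM D-luciferin, 10 uM ATP) in Tris acetate pH 7.5 buffer; luminescence output.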
ELG1 DNA repair – inhibitors of ELG1-dependent DNA repair in HEK293T cells; Potency, µM (titrated, usually from 46.1 µM), for inactives: at the highest dose activity change, negative = inhibition, most hits filed as inhibitors; HEK293T ELG1-luciferase reporter, luminescence, 16 h; DNA damage induced by 5-fluorouridine; 330,000 tested, 2.3% active; further: on the % scale 0 is the no-effect control and ±100 the full control effect; nearly all actives have a fitted effect of over 55% in size
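Reporter activity after DNA damage by 5-fluorouridine is monitored. Compound-treated cells incubate 16 hr at 37 °C, then ONE-Glo is added for 30 min before luminescence reading.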
ELG1 genotoxic – induces genotoxicity in HEK293T cells with luciferase-tagged ELG1. 330,000 tested, 1.3% active. AID 504466. Potency, µM (doses to about 46 µM), without a hit: at the highest dose activity change, positive = activation, most hits filed as activators. HEK293T ELG1-luciferase reporter, luminescence, 16 h; further: % of control where 0% means no effect; nearly all actives have a fitted effect of over 60% in size
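16 hr compound incubation (37 °C, 5% CO2) of HEK293T cells carrying luciferase-tagged ELG1; luciferase then measured by ONE-Glo luminescence after 30 min at RT.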
NPC1 prom act – NPC1 promoter activation. Huh7 NPC1 promoter luciferase reporter, 24 h. Potency, µM (doses to about 9.22 µM), for the others: at the top dose activation, usual class: activators. 320,000 tested, 2.4% active; further: % of control where 0% means no effect; nearly all actives have a fitted effect of over 60% in size
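Luminescence read-out of NPC1 promoter-driven luciferase in stably transfected Huh7 cells; compounds delivered in DMSO and left 24 h at 37C, 5% CO2, qHTS titration format.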
SMN2 splice enh – increases expression of the SMN2 splice variant; HEK293 SMN2-luciferase splicing reporter, luminescence, 30-36 h; Potency, µM (doses to about 46.1 µM), for inactives: top-dose activity change, positive = activation, hits mostly activators; AID 1458; 210,000 tested, 2.8% active; further: % of control where 0% means no effect; nearly all actives have a fitted effect of over 55% in size
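HEK293 cells carry an SMN2 […]–luciferase reporter in which exon 7 inclusion puts luciferase in frame. Cells were plated 10-12 h before compound addition, then incubated 30-36 h at 37C. ONE-Glo luminescence was read; sodium butyrate at 4.5 mM final served as control.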
Rab9 promoter act – activators of Rab9 promoter; Huh7 Rab9 promoter-luciferase reporter, luminescence, 24 h; Potency, µM (doses to about 9.22 µM), without a hit: at the top dose activation, negative = inhibition, usual class: activators; 320,000 tested, 2.8% active; AID 485297; further: % of control where 0% means no effect; nearly all actives have a fitted effect of over 60% in size
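Luminescence read-out: Huh7 cells stably expressing Rab9-luciferase, treated 24 h with compound at 37 °C, then lysed with luciferase reagent for 10 min at ambient before reading.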
Starred values were filed as active, the others as inactive; ? = inconclusive; . = no result shown. Compounds with a hit are over-represented: about 9.2% of the library has one in this group of screens. The call rests on the fitted dose curve; in most records, active means well fitted curve in the direction sought with a large enough effect; inconclusive means small, poorly fitted or top-dose-only effect, or another doubt; inactive means no such curve, though single readings can be large; an effect the other way counts as inactive or inconclusive. Potency means the concentration at half of the fitted maximal effect.

SMILES	FLuc modulator	ELG1 DNA repair	ELG1 genotoxic	NPC1 prom act	SMN2 splice enh	Rab9 promoter act
CCn1c(SCC(=O)O)nnc1-c1cc2c(C)nn(-c3ccccc3)c2s1	9.53µM*	?	1.3%	1.8%	-5.7%	0.2%
COc1ccc2oc(=O)c(-c3nc(C)cs3)cc2c1	?	?	?	?	14.1µM*	2.82µM*
CC(C)Sc1nc2sc(-c3ccccc3)cc2c(=O)n1N	-8.4%	18.3%	1.9%	10.1%	2.0%	7.2%
O=[N+]([O-])c1cc(-c2ccc(/C=N/c3nc4ccccn4c3-c3ccco3)o2)ccc1Cl	?	?	?	25.8%	-1.7%	?
C[C@H](CO)N1C[C@H](C)[C@@H](CN(C)Cc2ccc(C(=O)O)cc2)Oc2ccc(NS(=O)(=O)c3cn(C)cn3)cc2C1=O	.	?	-3.0%	.	.	.
COc1cc2c(cc1NC(=O)c1cccnc1)oc1ccccc12	15.1µM*	?	?	?	?	?
NCCOc1ccccc1OCCN	0.1%	12.7%	9.4%	1.3%	-10.7%	-7.7%
CC(C)c1ccc(Nc2c(-c3ccco3)nc3ccccn23)cc1	23.9µM*	.	.	.	?	.
Cn1c(OCc2cccnc2)nc2c1c(=O)n(Cc1ccc(Br)cc1)c(=O)n2C	9.4%	16.4µM*	-13.7%	2.3%	-11.6%	-5.9%
COc1ccccc1OCC(=O)Nc1cc(-c2ccc(C)cc2)no1	-2.3%	.	.	.	?	.
Cn1ncc(Br)c1NC(=O)CSc1ccc(Cl)cc1	-1.2%	7.3µM*	-8.2%	-7.9%	.	-17.9%
O=C(C#Cc1ccccc1)c1ccco1	15.1µM*	?	-57.6%	-41.5%	.	-44.9%
N/C(=N\OC(=O)c1ccccc1Br)c1ccc([N+](=O)[O-])cc1	5.36µM*	?	?	3.98µM*	.	3.55µM*
O=C(CNC(=O)c1ccc(F)cc1)N/N=C/c1cc(Br)ccc1OCc1ccccc1	2.0%	?	-6.3%	-2.5%	9.0%	-4.6%
CN(Cc1ccc(Cl)s1)C(=O)CSc1nnc(C2CC2)n1C1CC1	7.8%	3.5%	0.9%	4.0%	.	0.9%
N/C(=N\OC(=O)c1ccc(Cl)c([N+](=O)[O-])c1)c1ccccn1	?	?	13.9%	-0.7%	.	1.1%
COc1cccc(NC(=O)CN(C)C(=O)C2=COCCO2)c1	4.4%	13.2%	0.8%	-1.4%	.	-1.8%
CC(=O)c1ccc(/C=C/c2nc3ccccc3n2C)o1	5.36µM*	?	16.4µM*	1.26µM*	.	1µM*
CCOc1ccccc1NC(=O)CCS(=O)(=O)c1ccc(Br)cc1	4.3%	-4.3%	0.4%	-1.4%	.	-8.4%
CCOC(=O)c1ccc(N2CCN(c3cc(C)ccc3C)CC2)c(NC(=O)Nc2ccccc2)c1	4.5%	.	.	.	.	.
COc1ccc(-n2ncc3c(NC4CCCC4)ncnc32)cc1	1.35µM*	.	.	.	.	.
CCC(CC)=N/N=C/c1c(O)n(CC)c2cc(C3=NNC(=O)CC3)ccc12	?	20.6µM*	-0.4%	-0.3%	2.4%	7.6%
O=C(Nc1cccc(O)c1)c1cc(-c2ccccc2Cl)on1	0.379µM*	?	?	?	.	18.8%
COC(=O)c1ccccc1NC(=O)CSc1nnc2cc(C)c3cc(C)cc(C)c3n12	-13.8%	.	.	.	.	.
Cc1cc(C)c(OCC(=O)Nc2nnc(C3CC3)s2)c(C)c1	0.9%	-2.0%	-0.6%	-2.2%	.	-2.9%
SMILES	FLuc modulator	ELG1 DNA repair	ELG1 genotoxic	NPC1 prom act	SMN2 splice enh	Rab9 promoter act
COc1ccccc1CNC(=O)Cn1c(=O)nc(-c2ccccc2F)c2cc(Cl)ccc21	-5.0%	.	.	.	.	.
O=C(CN1C(=O)c2ccccc2S1(=O)=O)c1ccc(F)cc1	13.5µM*	-1.2%	-6.0%	?	.	?
CCOc1cc(C(=O)NCCc2sc(-c3ccc(F)cc3)nc2C)cc(OCC)c1OCC	-10.1%	.	.	.	.	.
C=CCNCC(O)COc1ccc(C(C)=O)cc1OC (stereo not given)	3.7%	?	1.2%	4.3%	.	-0.5%
O=C(c1ccc(Br)cc1)N1CCC(C(=O)N2CCN(c3ccccc3)CC2)CC1	-3.5%	?	-10.7%	-4.9%	.	0.7%
COC(=O)Cc1c(C)nc2nc(NCc3ccc(Br)cc3)[nH]n2c1=O	?	.	.	.	4.7%	.
COc1cccc(Nc2ncc3nc(CCc4ccccc4)c(=O)n(C4CC4)c3n2)c1	.	.	.	.	-3.9%	.
CCc1ccc(NS(=O)(=O)c2ccc3[nH]cc(C(=O)NCCCOC(C)C)c(=O)c3c2)cc1	-8.6%	.	.	.	-8.0%	.
CC(=O)N(c1nnc(-c2ccc(C)cc2)s1)C1CCCC1	13.5µM*	?	?	-0.4%	.	?
Cc1cccc(N2CCN(C(=O)c3ccc(CS(=O)(=O)c4ccccc4C)o3)CC2C)c1 (stereo not given)	-1.7%	9.2µM*	-10.6%	-15.1%	-46.5%	-12.6%
COc1ccc(N(C)S(=O)(=O)c2cccc(C(=O)Nc3cc(OC)ccc3OC)c2)cc1	5.9%	?	-8.3%	-1.7%	-24.2%	-9.9%
CN(C)CCN1CC(O)=C(c2nc3ccccc3s2)C1=N	-1.2%	-4.6%	-0.4%	-3.7%	.	-1.8%
CCc1ccc(OCC(=O)Nc2ccncc2)c(Br)c1	3.38µM*	?	?	1.4%	.	-0.2%
CO[C@]12C[C@@H](COC(=O)c3cncc(Br)c3)CN(C)[C@@H]1Cc1cn(C)c3cccc2c13	.	.	.	.	-7.5%	.
COc1ccc(OCc2cc(C(=O)N3CCN(C4CCCC4)CC3)no2)c(Cl)c1	21.3µM*	?	?	3.16µM*	.	?
CCOC(=O)CC(=O)CSc1nc2c(c(C)c1C#N)CCC2	10.7µM*	14.6%	0.7%	23.0%	-6.3%	5.8%
CCN(CC)CCCNc1oc(-c2ccc(OC)cc2)nc1C#N	-1.5%	.	.	.	.	.
Cc1c(/C(O)=C2/C(=O)C(=O)N(CCN(C)C)C2c2ccc(C(C)C)cc2)cnn1-c1ccccc1 (stereo not given)	0.6%	4.4%	-0.2%	-4.4%	.	0.5%
Cc1cccc(CSc2nc3cccnc3n2Cc2ccc(C(=O)NCc3ccco3)cc2)c1	19µM*	.	.	.	.	.
Cc1ccccc1SCCNC(=O)c1ccccc1Br	23.9µM*	?	17.6%	22.4%	26.5%	?
